From the OligoGym collection come the findings set out here.
Further: reference of the scale not given here.

One assay has as its target KRTAP10-10. Put plainly: pooled miR-30 sensor sort-seq; sequence = guide strand. Particulars: shRNA.
With TTGTTACAGACGGGCACGCAGC, the sensor-assay potency score (higher = more potent) is -1.52.
With TGGGCAGTCGACTACCCGCCAA, the sensor-assay potency score (higher = more potent) was -1.3.
On the same count and under the same terms, then TAGCATGGGGTTGTGCAGGAGC, with -0.83.
Regarding TAGCAGACGGACTTAGAGCAGA, the sensor-assay potency score (higher = more potent) was -0.81.
The sequence TTAGTTCTGCAGAACTTGGGTC yielded a sensor-assay potency score (higher = more potent) of 0.494.
Turning to TTACAGACGGGCACGCAGCAGA, the sensor-assay potency score (higher = more potent) was -0.719.
Still for that read-out and setting: then TAGACTGCTGGTAGCATGGGGT, with -0.566; and AAGACTCGGAGCAGGTAGGCAC, with -0.677; and TGCAGGAGCTGGTGTAGCCTGA, with -0.876.
Same read-out and setting: then TGGTAGCATGGGGTTGTGCAGG, with -1.66; and TAGGCACGAAGCACACAGGCTT, with 0.129.
Still for that read-out and setting: the same measure for AAGCACACAGGCTTGTTACAGA: -0.517.

In the next assay the target is KRTAP10-2. Described as above. Particulars: shRNA.
On to ACACAGCAGATGGACTTGCAGC, for which the sensor-assay potency score (higher = more potent) is -1.45.
As for AAGAGGATGACTCAGAGCAGGT, the sensor-assay potency score (higher = more potent) was -1.29.
Still for that read-out and setting: the same measure for TTGCAGCAGACGGACACACAGC: -1.17; for TGGCCTGAGGAAAAGCTGCAGG: -1.08.
On the same count and under the same terms, then AGCAGGACTGCTGACACGGGGA, with -1.24; and TAGACTGCTGGCAGCACGGAGA, with -0.939.
In the case of TTGGTGCAGGCGCTGGAGCAGA, the sensor-assay potency score (higher = more potent) was -1.45.
The same measure, in the same setting: the same measure for AACAGGTACACAGCAGATGGAC: -1.3; for CAGCACACAGCTTTGCAGCAGA: -2.3; for TGGGCACGCAGCACACAGCTTT: -1.18.
Turning to TACACAGCAGATGGACTTGCAG, the sensor-assay potency score (higher = more potent) is -0.914.
Same read-out and setting: the same measure for AGCATGAAGAGGATGACTCAGA: -1.89.

The target of a further assay is KRTAP13-1. The assay is described as above. Particulars: shRNA.
Consider TCCACATAGGATGTCTGGCAGC, for which the sensor-assay potency score (higher = more potent) is -1.92.
Same read-out and setting: the same measure for TCCAACGCCATAGCCCAGGGAA: -1.31.
Consider TTGGTCTGTAGCAAGAAGACTG, for which the sensor-assay potency score (higher = more potent) is -0.458.
Still for that read-out and setting: the same measure for TAGAATAAGAGGCTAATTCTTT: -0.634.
As for TAACCCAGGGATCTGAAGCCAC, the sensor-assay potency score (higher = more potent) was -0.898.
On the same count and under the same terms, the same measure for TGGTCTGTAGCAAGAAGACTGG: -0.92.
Regarding TAGCAAGAAGACTGGCAGCTCC, the sensor-assay potency score (higher = more potent) is -0.434.
Still for that read-out and setting: then TCTGTAGCAAGAAGACTGGCAG, with 0.163; and ACATAGGATGTCTGGCAGCTGG, with -1.73.
The same measure, in the same setting: the same measure for TAGGAAAAGCCACAGGAGGAGG: -1.49; for TAGACCTGGTTGCTGGGGTAGG: -1.13.

The next assay concerns the target KRTAP13-2. Described as above. Particulars: shRNA.
In the case of TCGTCTTGCAAGGACTGCAGAG, the sensor-assay potency score (higher = more potent) was -0.616.
The same measure, in the same setting: then TAGCGCAGGTAGTCACCACAGG, with -0.777; and AGGTAGTCACCACAGGAGCGGG, with -1.51.
Regarding TAAGTCGTCTTGCAAGGACTGC, the sensor-assay potency score (higher = more potent) was -0.646.
